Measurements reported in PubChem BioAssay AID1906 (The Scripps Research Institute Molecular Screening Center, 2009).
About 1,500 (0.5%) of roughly 300,000 compounds were called active. This is one part of a sample in which actives are shown more often than they occur.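 The calls were made as follows: active = inhibition above the mean of all tested compounds plus 3 SD, set per screening campaign (cut at about 17% in these data); inactive = the rest.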

Test system: cathepsin L1 (Fasciola hepatica)
Experiment: Fasciola hepatica cathepsin L1 inhibitors, primary screen, counter-screen for PFM18AAP inhibitor project, biochemical, QFRET, fluorogenic peptide substrate (AID 1906);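 also: 0% = plate median of test compound wells and 100% = 1 µM Z-Phe-Ala-diazomethylketone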
Details: recombinant F. hepatica cathepsin L1, Z-Leu-Arg-MCA fluorescence; at 5.96 µM; hits give high values

SMILES | inhibition
CC1(C)CC(=O)C/C(=N\NC(=O)c2cccs2)C1 | -1.64% (inactive)
CCOC(=O)/C(=N\Nc1ccccc1Cl)N(C)C1CCS(=O)(=O)C1 (stereo not given) | -2.25% (inactive)
Cc1cc(C)nc(N(C#N)CC(=O)Nc2ccccc2)n1 | 1.63% (inactive)
O=C(O)c1ccc2c(c1)C(=O)N(NC(=O)c1ccc(O)cc1)C2=O | -4.02% (inactive)
Cc1cc(=O)[nH]c(S)c1C#N | 3.28% (inactive)
Cc1ccc2sc(N(CCN(C)C)C(=O)/C=C/c3cccs3)nc2c1C | 0.9% (inactive)
COc1ccc(CNC(=O)COC(=O)/C=C/c2ccc(S(=O)(=O)N3CCOCC3)cc2)cc1 | 0.44% (inactive)
COc1ccc(C(=O)NC(=S)N2CCNC(=O)C2CC(=O)OC(C)C)cc1 (stereo not given) | -3.41% (inactive)
O=C(COc1ccc(S(=O)(=O)N2CCCCC2)cc1)NCc1ccccn1 | -1.94% (inactive)
CCOC(=O)c1ccc(-c2ccc(C(=O)Nc3cccnc3)o2)cc1 | 19% (active)
C/C(=N\NC(=O)c1cccnc1)c1ccc(-c2ccccc2)cc1 | 2.6% (inactive)
COc1ccccc1C(=O)COC(=O)CSCC(=O)Nc1cc(C)on1 | -19.3% (inactive)
CC(=O)c1ccc(NC(=O)Cn2c(=O)oc3ccccc32)cc1 | 5.59% (inactive)
CNC(=O)c1c(NC(NC(=O)c2ccco2)C(=O)c2ccc(Cl)cc2)sc2c1CCCC2 (stereo not given) | 1.81% (inactive)
CCOC(=O)c1cc2cc3ccccc3cc2oc1=O | 0.07% (inactive)
CC1CC(C)CN(CCC(=O)Nc2ccc3c(c2)CCC3)C1 (stereo not given) | 40.7% (active)
COC(=O)C1(CCSC)NC(c2ccc(OC)cc2OC)C2C(=O)N(c3cccc(C(C)=O)c3)C(=O)C21 (stereo not given) | -14.2% (inactive)
O=C(O)c1cccnc1NC1CCCC1 | 1.66% (inactive)
Cc1sc(NC(=S)NC(=O)c2cccs2)nc1-c1ccc(CC(C)C)cc1 | -0.85% (inactive)
O=C(CCl)NNc1cccc(Cl)n1 | 87.5% (active)
CCN(CC)CCNS(=O)(=O)c1ccc(/C=C/C(=O)O)cc1 | 8.82% (inactive)
CC(C)Cc1nnc(NC(=O)CCC(=O)Nc2ccc3cn[nH]c3c2)s1 | -6.53% (inactive)
CC(OC(=O)CNC(=O)c1ccc(Cl)c([N+](=O)[O-])c1)C(=O)NCc1ccco1 (stereo not given) | -10.4% (inactive)
O=c1c2ccccc2cnn1Cc1n[nH]c(=S)n1-c1ccccc1F | -4.23% (inactive)
COc1ccc(C(C(=O)NC2CCCCC2)N(C(=O)c2snc(C(N)=O)c2N)c2ccccc2OC)cc1 (stereo not given) | -2.13% (inactive)

SMILES | inhibition
COC(=O)[C@H](C)NC(=O)Nc1ccc(OC(F)(F)F)cc1 | -1.87% (inactive)
CCOC(=O)NN1C(=O)c2ccccc2NC1c1cccc(O)c1 (stereo not given) | 7.1% (inactive)
Cc1ccccc1NC(=O)c1ccc(COc2ccc3c(C)cc(=O)oc3c2)cc1 | 1.96% (inactive)
COc1ccc(N2CCN(C(C)=C3C(=O)c4ccccc4C3=O)CC2)cc1 | 0.37% (inactive)
COc1ccc(CNC(=O)CCN2C(=O)c3ccccc3C2=O)cc1 | -1.89% (inactive)
COC(=O)N(NC(=O)C(O)(C(C)C)C(C)C)c1ccccc1 | -0.72% (inactive)
O=C(Cn1nc([N+](=O)[O-])nc1Br)NC1CCCCC1 | 56.3% (active)
CCOc1cc(N2CCOCC2)c(OCC)cc1NC(=O)COc1cccc(Cl)c1 | 30.1% (active)
O=c1[nH]c(SCc2cccc(F)c2)nc2ccccc12 | -0.09% (inactive)
O=C(CN1CCN(S(=O)(=O)c2ccc(Cl)s2)CC1)NCc1ccc(Cl)cc1 | -3.91% (inactive)
CCOc1cc(C)ccc1OCc1nnc(SCC(=O)Nc2cccc(C(=O)O)c2)n1-c1ccccc1 | -6.39% (inactive)
CC1CCN(S(=O)(=O)c2ccc3ncn(CC(=O)N(C)C4CCCCC4)c(=O)c3c2)CC1 | 1.81% (inactive)
CCCC(O)(CCC)C(=O)NN(C(=O)CCl)c1cccc(C)c1 | 27.6% (active)
CCOC(=O)C1=C(O)/C(=C/c2cc(C)n(-c3ccccc3)c2C)N=C1C | -0.93% (inactive)
CCCCC(O)(CCCC)C(=O)NN(C(=O)CCl)c1ccccc1 | 18.1% (active)
COc1ccc(CCNS(=O)(=O)c2cn(C)nc2C)cc1 | -5.7% (inactive)
O=C(c1ccc(F)cc1)N1CCCC(C(=O)N2CCCCC2)C1 (stereo not given) | -2.4% (inactive)
CC(=O)Nc1ccc(S(=O)(=O)N(C)CC(=O)NCCC2=CCCCC2)cc1 | -4.22% (inactive)
Cc1cc(NC(=O)CCC(=O)N(Cc2ccccc2)C(C(=O)NC2CCCC2)c2ccc(C)o2)no1 (stereo not given) | 29.5% (active)
Cc1cc(C)c(NC(=O)CN2CCOCCOCCOCCOCC2)c(C)c1 | 2.85% (inactive)
Cn1cccc1/C=C1\SC(=S)N(NC(=O)c2ccc(Cl)cc2)C1=O | 1.38% (inactive)
CCOC(=O)c1cc(NC(=O)c2cccnc2)ccn1 | -0.7% (inactive)
O=C(Nc1cc2c3c(c1)CC(=O)N3CCC2)c1ccccc1F | -1.43% (inactive)
COc1cc2ccccc2cc1C(=O)N(CCN(C)C)c1nc2c(F)cccc2s1 | 3.44% (inactive)
Cn1cc(S(=O)(=O)Nc2ccc(Cl)cc2Cl)c(=O)n(C)c1=O | -0.98% (inactive)

SMILES | inhibition
CC(C)Nc1nc(N(c2ccccc2)c2ccccc2)nc(-n2ccnc2)n1 | -0.83% (inactive)
OCCNc1nc(Nc2ccc(Cl)c(Cl)c2)nc2ccccc12 | 2.53% (inactive)
CC(=O)N(CCCN(C)C)c1nc2ccc(C)cc2s1 | 2.99% (inactive)
Cc1ccc(NC(=S)N(CCN2CCCCC2)Cc2ccco2)cc1C | -2.51% (inactive)
Cc1cc(C(=O)OC(C)C(=O)NC2CCCCC2C)c(C)o1 (stereo not given) | 1.05% (inactive)
CC(C)(O)C(=O)NN(C(=O)c1ccccc1)c1cccc(Br)c1 | -2.56% (inactive)
N#Cc1c(N2CCCCC2)nc(N)c2c(N)nc(SCC(=O)O)cc12 | 1.83% (inactive)
COCc1cc(C)nc(SCC(=O)Nc2cccc(C)c2)c1C#N | -0.64% (inactive)
C#CCOCCOCCOCCNc1nc(N2CCN(C(=O)C([C@@H](C)CC)n3cc(C(N)COC(=O)C(F)(F)F)nn3)CC2)nc(N2CCN(C(=O)[C@H](CCCCN)n3cc(C(N)CC(C)C)nn3)CC2)n1 (stereo not given in full) | 33.1% (active)
Cc1ccc(NC(=S)N(CCCN2CCC(C)CC2)Cc2ccco2)cc1 | -0.39% (inactive)
COc1ccc(/C=C/CN2CCN(Cc3ccc(C)cc3)C(CCO)C2)cc1 (stereo not given) | 7.06% (inactive)
CCn1ccnc1CN(C)Cc1nc(-c2ccc3c(c2)OCO3)no1 | -4.87% (inactive)
COCCN(C(=O)C(C)C)c1nnc(-c2ccc(C(C)(C)C)cc2)s1 | 3.51% (inactive)
COC(C/C=C/C(=O)[C@@H](C)OCc1ccccc1)OC | -1.49% (inactive)
CCC(NC(=O)c1ccccc1NC(=O)c1ccccc1)C(=O)NNC(=O)CSc1nc2ccccc2o1 (stereo not given) | 31.7% (active)
CCCCn1c(N)c(N(CC(C)C)C(=O)CSc2ccc([N+](=O)[O-])cc2)c(=O)[nH]c1=O | 0.91% (inactive)
Cc1ccc(S(=O)(=O)CC(=O)Nc2nnc(C)s2)cc1 | -3.43% (inactive)
CCOC(=O)c1sc(NC(=O)CCN2CCOCC2)c(C(=O)OCC)c1C | 4.35% (inactive)
Cc1ccc2oc(=O)c3cnn(CC(=O)N(Cc4ccco4)C4CCCCC4)c3c2c1 | 42.9% (active)
CC1=NNC(=O)C1CC(=O)N/N=C/c1ccncc1 (stereo not given) | 2.89% (inactive)
C/C=C(\C)C(=O)NCCN1C2=NC[C@H](Cc3ccc(O)cc3)N2C[C@@H]1Cc1ccc(OC)cc1 | -2.36% (inactive)
O=C(Nc1ccc(-c2nnc(-c3ccccc3)o2)cc1)C1CCCO1 (stereo not given) | 0.12% (inactive)
O=C(O)CSCC(=O)Nc1ccc(C(F)(F)F)cc1 | -1.45% (inactive)
COc1ccc(Cl)cc1NC(=O)COC(=O)C(CC(C)C)N1C(=O)C2CC=CCC2C1=O (stereo not given) | 39.5% (active)
CCSc1nsc(NC(=O)Nc2cccc(C(C)=O)c2)n1 | 18.9% (active)

SMILES | inhibition
CCOC(=O)/C(=C\c1ccc([N+](=O)[O-])cc1)C(=O)c1cc(C(C)=O)c(Nc2ccccc2)s1 | -2.81% (inactive)
Cc1cc(C(F)F)nn1CC(=O)NC1CCCCCC1 | -2.79% (inactive)
CCOC(=O)Cc1ncccc1C(=O)Nc1ccc(OC(F)(F)F)cc1 | 2.95% (inactive)
COc1ccc(OC)c(NC(=O)c2cccc(S(=O)(=O)N3CCN(C(C)=O)CC3)c2)c1 | -1.16% (inactive)
Cc1cc(NC(=O)CCC(=O)N(c2ccccc2)C(C(=O)NC2CCCC2)c2ccncc2)no1 (stereo not given) | -1.79% (inactive)
O=C(NC(=S)NC1CCS(=O)(=O)C1)c1cccc([N+](=O)[O-])c1 (stereo not given) | -1.84% (inactive)
COC(=O)Nc1ccc(S(=O)(=O)Nc2cc(OC)nc(OC)n2)cc1 | 2.38% (inactive)
N#C/C(=C\c1ccccc1)c1n[nH]c(Cn2cncn2)n1 | 3.03% (inactive)
CCOc1cc(NS(=O)(=O)c2ccc(OC)cc2)c(OCC)cc1NC(C)=O | -2.89% (inactive)
CN(C)C(CNC(=O)CCCOc1ccccc1)c1ccco1 (stereo not given) | -6.17% (inactive)
Cc1cc(=O)[nH]c2nnnn12 | 0.51% (inactive)
COc1ccc(NC(=O)CN(C)C(=O)CNC(=O)C2CCCCC2)cc1 | -1.07% (inactive)
Cc1cccc2sc(N(CCCN(C)C)C(=O)CCS(=O)(=O)c3ccccc3)nc12 | 28.5% (active)
O=C(CCl)Nc1cccc(CP(=O)(c2ccccc2)c2ccccc2)c1 | 72% (active)
O=C(Cc1ccccc1)n1nc(-c2ccccc2)nc1NCc1ccco1 | 51.2% (active)
COc1cc(OC)nc(NC(=O)CCl)n1 | 19.4% (active)
Cc1ccc(N(C(=O)c2snc(C(N)=O)c2N)C(C(=O)NCC2CCCO2)c2c[nH]c3ccccc23)cc1 (stereo not given) | -0.55% (inactive)
CC(OC(=O)CNC(=O)c1cccc(F)c1)C(=O)NC1CCCCC1C (stereo not given) | 46.5% (active)
CCOC(=O)c1c(-c2ccc(C)cc2)csc1/N=C(\C)C1=C(O)c2ccccc2C1=O | 1.32% (inactive)
COc1ccccc1C(=O)Nc1ccc(OCc2nnc3c4ccccc4c(C)nn23)cc1 | -0.1% (inactive)
O=C(/C=C/c1ccc([N+](=O)[O-])o1)NNC(=O)c1ccc(F)cc1 | 17.7% (active)
Cc1c(C(=O)OC(C)C)sc(NC(=O)c2cccnc2)c1C#N | 2.51% (inactive)
COc1ccccc1C(=O)NC(CCSC)C(=O)NNC(=O)c1ccccc1C (stereo not given) | 7.41% (inactive)
CCSc1nsc(NC(=O)Nc2ccccc2OC)n1 | -2.36% (inactive)
C/C(=N\NC(N)=S)c1cccnc1 | 35.1% (active)
